In PubChem BioAssay AID1745850 (National Center for Advancing Translational Sciences (NCATS), 2022):
Hit rate of the full screen: of about 2,100 compounds, about 260 (12%) were called active. Not shown: some 58% with an inconclusive outcome. The list shows a part of the results. Values without a mark were called inactive. Calls come from the whole dose curve; as a rule, active = well fitted cell-killing curve with a large enough effect; inconclusive = small, poorly fitted or top-dose-only effect, or effect the other way; inactive = flat fitted curve, though single readings scatter.

assay: Viability Counterscreen for Confirmatory qHTS for Inhibitors of ATXN expression; settings: HEK-293 ATXN2-luc cells viability, CellTiter-Fluor, 24 h; activity change, negative = cytotoxicity: at the top concentration; note: nearly all actives have a fitted effect of over 50% in size
How it was run: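 Cells with an ATXN2-luciferase reporter were dosed in a dilution series for 24 h at 37 degrees C. Viability was read first with Gly-Phe-AFC at 25 uM final (fluorescence, ex 405/em 540), then SteadyGlo luminescence. Medium-only wells defined 100% inhibition.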
Potency is the fitted concentration of half-maximal effect.

| SMILES | Potency | activity change, negative = cytotoxicity |
| --- | --- | --- |
| COC(=O)c1ccccc1S(=O)(=O)NNC(=O)Nc1ccccc1 | – | 3.46% |
| CCN(CC)c1ccc(/C=N/NC(=O)CNC(=O)C2COc3ccccc3O2)c(O)c1 (stereo not drawn) | – | -22.3% |
| COc1cccc(OCC(=O)Nc2cc(Cl)ccc2Oc2ccccc2)c1 | – | 6.08% |
| COC(=O)c1c(NC(=O)c2ccc([N+](=O)[O-])o2)sc2c1CCN(C(C)C)C2 | 28.2 µM (active) | – |
| CN(c1ccc(OCC(=O)N2CCN(c3ccc(F)cc3)CC2)cc1)S(=O)(=O)c1cccs1 | – | -11.9% |
| Cc1onc(-c2ccccc2)c1C(=O)N/N=C/c1c[nH]c2ccccc12 | – | -15.8% [at 57.5 µM] |
| O=C(/C=C/c1ccc(Cl)cc1)Nc1ccc(CN2CCOCC2)cc1 | – | -13.1% |
| Cc1cc(NC(c2cccnc2)c2ccc3cccnc3c2O)no1 (stereo not drawn) | 8.91 µM (active) | – |
| Nc1c(C(=O)NCCN2CCOCC2)c2nc3ccccc3nc2n1CCc1ccccc1F | – | 9.01% [at 57.5 µM] |
| O=C1C(Cl)=C(N2CCC(C(=O)O)CC2)C(=O)c2ccccc21 | – | -25% [at 57.5 µM] |
| COc1cc(Nc2ncc3c(n2)CCN(C(=O)Nc2ccc(C(C)C)cc2)C3)cc(OC)c1OC | – | -27.8% |
| O=C(CP(=O)(c1ccccc1)c1ccccc1)N/N=C/c1cc(Br)cc(Br)c1O | – | 1.93% |
| COc1ccc(C(=O)NCC(=O)N/N=C/c2ccc([N+](=O)[O-])s2)cc1OC | 22.4 µM (active) | – |
| CCOC(=O)c1c(C)nn(-c2ccc(NC(=O)/C=C/C(=O)O)cc2)c1C | – | -10.3% [at 57.5 µM] |
| CCn1c2ccccc2c2cc(/C=C(/C#N)C(N)=S)ccc21 | – | -21.4% |
| COc1ccccc1-c1ccc2c(c1)C(C)(Cc1cccc(F)c1)C(=O)N2 (stereo not drawn) | – | -27.1% [at 57.5 µM] |
| OCC1(CCOc2ccccc2)CCN(CC2=Cc3cc(Cl)ccc3OC2)CC1 | – | -23.6% [at 57.5 µM] |
| CCCCC(=O)NC(c1ccc(N(CC)CC)cc1)c1ccc2cccnc2c1O (stereo not drawn) | – | -19.4% |
| Cc1cccc(N2CCN(S(=O)(=O)c3ccc4c(c3)C(C)(C)C(=O)N4C)CC2)c1C | – | -12% [at 57.5 µM] |
| O=C1Nc2c(Br)cc(Br)c3cccc1c23 | – | -20.9% [at 57.5 µM] |
| CC(NC(=O)Nc1cccc([N+](=O)[O-])c1)c1ccc2c(c1)OCO2 (stereo not drawn) | – | -13.6% |
| CCN(CC)CCNC(=O)c1ccc(NC(=O)Cc2cccc3ccccc23)cc1 | – | -22.4% |
| CCOc1ccccc1NC(=O)CCCc1nc2ccccc2c(=O)[nH]1 | – | -11% |
| COc1cc(-c2ccc3sc(-c4ccsc4)c(C#CCO)c3c2)cc(OC)c1OC | 22.4 µM (active) | – |
| Cc1ccc2nc(-c3ccccc3)nn2c1 | – | -10.1% |

| SMILES | Potency | activity change, negative = cytotoxicity |
| --- | --- | --- |
| CC(C)C(=O)NC(c1cccc([N+](=O)[O-])c1)c1ccc2cccnc2c1O (stereo not drawn) | 7.94 µM (active) | – |
| Cc1noc(C)c1CSCC(=O)Nc1nc(-c2ccc(F)c(F)c2)cs1 | 28.2 µM (active) | – |
| CC(C)=C1SC(N2CCN(c3ccc(C)c(Cl)c3)CC2)=NC1=O | – | -5.09% |
| Cn1c(N)c(C(=O)Nc2ccc(-c3ccccc3)cc2)sc1=S | – | -20.9% [at 57.5 µM] |
| CC(C)CC(N)c1csc(Nc2ccc(C(=O)N(C)Cc3ccccc3)cn2)n1 (stereo not drawn) | 14.1 µM (active) | – |
| CN(Cc1cnc2nc(N)nc(N)c2n1)c1ccc(C(=O)NC(CCC(=O)O)C(=O)O)c2ccccc12 (stereo not drawn) | – | -30.4% [at 57.5 µM] |
| Cc1cc(=O)[nH]c(N=N/C(=N/Nc2ccccc2C)c2ccccc2)n1 | 12.6 µM (active) | – |
| COc1ccc(CNC(=O)CSc2nc(-c3ccccc3)cc(-c3cccs3)c2C#N)cc1 | – | -15.1% |
| O=C(Nc1ccc[n+](CC(=O)c2cccc3ccccc23)c1)c1ccccc1 | 3.16 µM (active) | – |
| Cc1ccc(Cl)cc1-c1ccc(C=Nc2ccc(N3CCOCC3)cc2)o1 | – | -29.7% [at 57.5 µM] |
| COc1ccc2c(c1)C(SCC(=O)NCCc1ccc(Cl)cc1)CC(C)(C)O2 (stereo not drawn) | – | -8.85% |
| C/C(=N\NC(=O)c1cc(-c2cccnc2)nc2ccccc12)c1ccc(O)cc1O | 11.2 µM (active) | – |
| COc1cc(/C=C2\COC/C(=C\c3cc(OC)c(OC)c(OC)c3)C2=O)cc(OC)c1OC | 1.78 µM (active) | – |
| O=C(CSc1nnnn1-c1ccccc1)Nc1nsc(-c2ccccc2)n1 | – | -13.5% [at 57.5 µM] |
| COc1ccc(NS(=O)(=O)c2ccc(C(=O)Nc3c(C)n(C)n(-c4ccccc4)c3=O)cc2)cc1 | – | -6.96% |
| CCCC(=O)Nc1ccc2nc(SCC(=O)N3CCCC3)sc2c1 | – | -17% [at 57.5 µM] |
| NS(=O)(=O)c1ccc(CCNC(=O)COC(=O)/C=C/c2cc(Br)ccc2F)cc1 | – | 4.96% |
| CCOC(=O)N(C)c1c(CC)nc2c(OCc3ccccc3OC)cccn12 | – | -4.2% [at 57.5 µM] |
| C=CCN1C=CC(=O)[C@@H](OC(=O)Nc2ccc(Br)cc2)[C@H]1c1ccccc1Br | – | -15.2% |
| Cc1cc(C)cc(NC(=O)/C(C#N)=C/c2cn(CC(=O)NCc3ccco3)c3ccccc23)c1 | – | -17.7% |
| COc1ccc(O)c(/C=N/NC(=O)c2ccc(OCc3cccc(Br)c3)cc2)c1 | – | -21.1% |
| COc1ccc(Br)cc1C(=O)Nc1ccccc1N1CCN(C(=O)c2ccccc2)CC1 | – | -13.6% |
| CC(C)C(CCNCc1ccccn1)c1ccc(Cl)cc1 (stereo not drawn) | – | -16.9% [at 57.5 µM] |
| Cn1c(/C=C/c2ccc(Cl)cc2)c([N+](=O)[O-])c(=O)n(C)c1=O | 22.4 µM (active) | – |
| CC(C)(C)N(Cc1ccc2c(c1)OCO2)C(=O)/C=C\S(=O)c1ccccc1 (stereo not drawn) | 17.8 µM (active) | – |

| SMILES | Potency | activity change, negative = cytotoxicity |
| --- | --- | --- |
| C=CCc1ccccc1OCC(O)CN1CCN(CCN2C(=O)c3cccc4cccc(c34)C2=O)CC1 (stereo not drawn) | 31.6 µM (active) | – |
| N#CCc1nc2ccccc2c(=O)[nH]1 | – | -3.15% [at 57.5 µM] |
| COc1ccc2[nH]c3c(N4CCC(O)(c5cccc(C(F)(F)F)c5)CC4)ncnc3c2c1 | 3.16 µM (active) | – |
| O=C(Nc1cccc(C(F)(F)F)c1)Oc1ccc(Cl)c2cccnc12 | – | -21.6% |
| Cc1ccc(Cn2ncc3c(NN)ncnc32)cc1 | – | -26.4% [at 57.5 µM] |
| COc1nn(-c2ccccc2)c(=O)c(Cl)c1Cl | 2.82 µM (active) | – |
| Cc1nnc(SCC(N)=O)n1CC1CCCO1 (stereo not drawn) | – | -18.5% [at 57.5 µM] |
| COc1ccc(Cc2nnc(N/N=C/c3ccccc3O)[nH]c2=O)cc1OC | 4.47 µM (active) | – |
| CC1CCCCN1S(=O)(=O)c1ccc(C(=O)Nc2nnc(-c3ccccc3Cl)o2)cc1 (stereo not drawn) | – | -5.8% |
| O=C(/C=C\c1ccco1)Nc1nc(-c2ccc3ccccc3c2)cs1 | – | -19.3% |
| Cc1cc([N+](=O)[O-])nn1Cc1ccc(C(=O)N/N=C/c2ccc(O)cc2O)cc1 | 10 µM (active) | – |
| CCC(CC)C(=O)c1c[nH]c(C(=O)NCc2ccccn2)c1 | – | -5.14% [at 57.5 µM] |
| COc1ccc2c(c1)CCCN2S(=O)(=O)c1ccc(Cl)cc1 | – | -21.8% [at 57.5 µM] |
| CN(CC(=O)Nc1ccc(Cl)c(C(F)(F)F)c1)C(=O)c1cccnc1Sc1ccccc1 | – | -12% [at 57.5 µM] |
| COc1ccc2c(c1)[nH]c1c(=O)n(/N=C/C3C(C)C=C(C)CC3C)c(=O)[nH]c12 (stereo not drawn) | 20 µM (active) | – |
| CC(=O)c1ccc(N2CCc3ccccc3C2)c([N+](=O)[O-])c1 | – | -27.8% [at 57.5 µM] |
| O=C(N/N=C/c1cc(Cl)ccc1O)c1cccnc1 | – | 4.12% |
| CC1(C)Cc2c(sc(NC(=O)c3ccc(C(=O)c4ccccc4)cc3)c2C(N)=O)C(C)(C)N1 | 28.2 µM (active) | – |
| CCn1c2ccccc2c2cc(NC(=O)COC(=O)c3ccccc3F)ccc21 | – | 2.58% |
| O=C(CN1C(=O)c2ccccc2S1(=O)=O)Nc1ncc(Cl)cc1Cl | – | 0.426% |
| Cc1onc(-c2c(F)cccc2Cl)c1C(=O)Nc1nnc(C(F)(F)F)s1 | – | -24.9% |
| CCCCOc1ccc(NC2=NC3(CCCC3)N=C(N)N2)cc1 | – | -22.7% [at 57.5 µM] |
| COc1cc(/C=C/C(=O)Nc2ccc(OC)c(S(=O)(=O)N3CCOCC3)c2)ccc1OCC#N | – | -23% |
| CCOC(=O)C(CC)(CC)C(=O)/C=C/c1ccc(OC)cc1 | – | -4.72% [at 57.5 µM] |
| Cc1cccc(OCCCC(=O)Nc2nccs2)c1 | – | 1.34% |

| SMILES | Potency | activity change, negative = cytotoxicity |
| --- | --- | --- |
| CN(C)CCNc1cccc2sc3ccc(O)cc3c(=O)c12 | 22.4 µM (active) | – |
| CN(C)CCCN(C(=O)c1ccco1)c1nc2cc3c(cc2s1)OCO3 | – | -18.9% [at 57.5 µM] |
| CN(C)c1ccc2c(c1)OC(N)=C(C#N)C2c1cccc(F)c1 (stereo not drawn) | – | -25.8% [at 57.5 µM] |
| COc1cc(/C=N/Nc2ccc(Cl)c(C(=O)O)c2)ccc1OC(=O)c1ccco1 | – | 1.6% |
| Cc1ccc(Nc2c(-c3ccccn3)nc3cc(C)ccn23)cc1 | 10 µM (active) | – |
| Cc1cccn2c(=O)c3cc(C(=O)NCCN4CCOCC4)c(=N)n(Cc4ccc(F)cc4)c3nc12 | – | -4.46% [at 57.5 µM] |
| CCC(C)n1cnc2c(c1=O)c1nc3ccccc3nc1n2-c1ccc2c(c1)OCCO2 (stereo not drawn) | – | -27.3% [at 57.5 µM] |
| COc1cccc(C(NC(C)=O)c2ccc3cccnc3c2O)c1 (stereo not drawn) | 8.91 µM (active) | – |
| COc1ccc(C(=O)/C=C/c2ccc(OC3CSC3)cc2)cc1OC | – | -2.31% |
| O=C(Cc1coc2cc3c(cc12)CCC3)OCC(=O)N1CCCC1=O | – | -16.8% [at 57.5 µM] |
| Cc1cc(NCc2ccccn2)n2nc(C)c(-c3ccc(Cl)cc3)c2n1 | 14.1 µM (active) | – |
| CCOC(=O)c1c(NC(=O)COC(=O)Cn2cnc3ccccc32)sc(C)c1C | – | -16.8% [at 57.5 µM] |
| CCc1ccc(C(O)c2ncc(-c3cccc(C(F)(F)F)c3)[nH]2)cc1 (stereo not drawn) | – | -28.4% [at 57.5 µM] |
| CCCCOc1ccccc1NC(=O)c1scc2c1OCCO2 | – | -17.1% |
| COc1cc(NC(=O)c2cccc3c(-c4cnn(C)c4)coc23)cc(OC)c1OC | 31.6 µM (active) | – |
| O=C(CN1C(=O)c2ccccc2S1(=O)=O)c1ccc(Cl)cc1Cl | – | -6.86% [at 57.5 µM] |
| Cc1cc(OCCCCCn2ccnc2)cc(C)c1Cl | – | -28.4% [at 57.5 µM] |
| Cc1ccc(N/C(N)=N/c2nc(C)cc(N3CCCCC3)n2)c(C)c1 | 3.16 µM (active) | – |
| Cc1nc(N2CCN(Cc3ccc4c(c3)OCO4)CC2)c2oc3ccccc3c2n1 | – | -27% |
| OC1(c2ccc(Cl)cc2)CCN(Cc2c[nH]c3ccccc23)CC1 | – | -15.6% |
| COc1ccc(C(=O)Nn2c(SCC(=O)c3ccccc3)nc3ccccc3c2=O)cc1 | – | -26% [at 57.5 µM] |
| Cc1ccsc1/C=C/C1=Cc2c(sc(NC(=O)CSc3n[nH]c(N)n3)c2C#N)C(C)(C)C1 | – | -24.8% [at 57.5 µM] |
| CCOC(=O)C(C(C)=O)c1c(Br)c(O)c(O)c2c(C(=O)c3ccc(C)cc3)coc12 (stereo not drawn) | 15.8 µM (active) | – |
